Shown are actives, neighbours in structure and some others; about 3.2% of the full set was active somewhere.
esBAF inh – blocks esBAF chromatin remodeling in mouse ES cells | Bmi1-luciferase knock-in reporter, 24 h; 100% = twice the neutral-well signal | reporter increase, % at 12.5 µM | 350,000 compounds, 2% hits | AID 602393; in the data active means activation above about 40%; inconclusive means no clear call, values can overlap the other calls;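 further: 0% = median of the plate's neutral control wells and 100% = double that signal; a rise in the Bmi1 reporter signal indicates esBAF inhibition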
SMARCA2 activ – SMARCA2 function activation, primary screen; MG213 cells, MMTV-luciferase reporter, dexamethasone, overnight; AID 652017; activation, % at 9.1 µM; 370,000 compounds, 1% hits; in the data active means activation above about 7.8%;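 further: 0% = vehicle wells and 100% = reference activator wells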
Rtt109 HAT inh – C. albicans Rtt109 histone acetyltransferase inhibition. Q5AAJ8. purified Rtt109/Vps75, ThioGlo CoA-SH fluorescence, 4 h. inhibition, % at 34.9 µM. 330,000 compounds, 0.16% hits. AID 540336;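 active means inhibition of at least 50% in every replicate; inconclusive means best replicate reaches 50% inhibition but some replicates fall short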
DYRK1A inh – Dyrk1A (rat) kinase inhibition. Q63470. ADP-Glo luminescence, NFATc1 peptide. inhibition, % at 12.5 µM. 310,000 compounds, 0.43% hits. AID 504441; in the data active means inhibition above about 50%;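 further: plate controls were vehicle with enzyme for no effect and no enzyme for full effect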
dFosB act – mouse delta FosB homodimer activation; 340,000 compounds, 0.99% hits; activation, % at 25 µM; purified delta FosB, TAMRA-CDK5 oligo fluorescence polarization; percent of positive-control signal above neutral wells; AID 493131;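 active means mean activation above about 17%, with every replicate also reaching it, limit read from the data, passing the limit was not always enough; inconclusive means only one of the two conditions met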
Target sequence (P13346 whole entry, looked up): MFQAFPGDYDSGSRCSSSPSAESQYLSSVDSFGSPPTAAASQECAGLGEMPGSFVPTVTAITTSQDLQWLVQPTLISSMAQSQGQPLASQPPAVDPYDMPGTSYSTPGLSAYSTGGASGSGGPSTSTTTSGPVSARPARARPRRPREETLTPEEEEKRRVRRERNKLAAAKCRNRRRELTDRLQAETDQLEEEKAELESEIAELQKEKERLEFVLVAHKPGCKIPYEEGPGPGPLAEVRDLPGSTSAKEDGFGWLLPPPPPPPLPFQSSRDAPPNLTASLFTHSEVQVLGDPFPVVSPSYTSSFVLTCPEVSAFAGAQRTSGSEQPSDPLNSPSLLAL
CDK5 inh – inhibitors of human CDK5/p35 kinase | Recombinant CDK5/p35, ADP-Glo luminescence, 60 min | Q00535+Q15078 | inhibition, % at 10 µM | 330,000 compounds, 0.01% hits | AID 488839;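 active means highest replicate inhibition of at least 50% and at least 75% of replicates reaching 50%; inconclusive means only one of the two criteria met; inactive means both criteria failed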;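 further: plate controls were DMSO neutral control for no effect and GW8510 at 10 µM for full effect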
* hit, by the source's call; ? = inconclusive; / = no result given.

SMILES	esBAF inh	SMARCA2 activ	Rtt109 HAT inh	DYRK1A inh	dFosB act	CDK5 inh
O=C(OCC(=O)N1CCCCC1)c1cccs1	48*	0	7	3	6	-1
O=C([C@H]1[C@H](CO)[C@H]2Cn3c(ccc(C4=CCCC4)c3=O)[C@@H]1N2)N1CCCCC1	1	/	/	/	/	/
C/C(=C\c1ccc(N)cc1)c1nc2ccccc2[nH]1	64*	4	1	0	2	1
Cc1ccc(-c2nnc(NCc3nc4ccccc4[nH]3)c3ccccc23)cc1S(=O)(=O)N1CCCCC1	/	-3	-4	0	80*	-2
CCS(=O)(=O)N1CCCC(c2nc(-c3cccc(OC)c3)no2)C1 (stereo unspecified)	67*	4	-2	15	-1	0
O=C(Nc1cccc(Cl)c1)c1ccc(OC(=S)N2CCOCC2)cc1	/	0	4	8	6	2
Cc1cccc(CC(C)NC(=O)c2cc(COc3ccc(F)cc3F)on2)n1 (stereo unspecified)	42*	0	-13	1	-6	-1
COc1ccc(-c2c(-c3cc(OC)cc(OC)c3)n(C)c3ccc(Br)cc23)cc1	4	-1	-2	4	-4	0
C=CCc1ccc(OCC(O)COCC)c(OC)c1 (stereo unspecified)	41*	7	-12	12	2	-2
CC(C)NC(=O)N(C)C[C@@H]1Oc2ccc(NC(=O)Cc3cn(C)c4ccccc34)cc2C(=O)N([C@@H](C)CO)C[C@H]1C	-2	/	/	/	/	/
C[C@H](CO)N1C[C@H](C)[C@H](CN(C)Cc2ccccc2)OCCCC[C@H](C)Oc2ccc(NC(=O)Nc3ccccc3)cc2C1=O	-11	/	/	/	/	/
O=C1NC[C@H](c2ccccc2)OC(=O)[C@@H](Cc2ccc(F)cc2)C/C=C\C[C@H]1CC(=O)N(CCO)Cc1ccccc1	45*	-1	14	-3	-22	1
Cc1sc(NC(=O)C2CCCCC2C(=O)O)c(C(N)=O)c1-c1ccc(C(C)C)cc1 (stereo unspecified)	62*	1	20	2	-7	2
CCOC(=O)c1sc(NC(=O)c2ccc(C)o2)nc1C	62*	4	-6	3	-26	0
CN(C)c1ccnc(Oc2ccc(C(C)(C)C)cc2)c1C#N	52*	1	1	-1	-6	-1
CCCNC(=O)C[C@@H]1CC[C@@H]2[C@H](COc3ccc(NC(=O)COC)cc3C(=O)N2C)O1	-4	/	/	/	/	/
COC(=O)c1ccc(N2C(=O)CC(SCC(=O)Nc3ccc(OC)cc3)C2=O)cc1 (stereo unspecified)	/	-3	94*	1	0	-1
C#CCSc1nnc(-c2ccc(O)cc2)o1	69*	3	5	36	-8	1
O=C(c1ccccc1)c1ccc(N2CCCC2)cc1	60*	5	10	0	0	0
Oc1ccc(/C=N/N2CCCCC2)c(O)c1O	-4	-2	4	7	-5	3
COc1ccc(-c2ccn(-c3cccc(F)n3)n2)cc1	54*	5	-4	-1	-3	0
Cc1cc(=O)n2[nH]c(-c3ccc(Cl)cc3)cc2n1	?	7.8*	20	6	-26	1
CCOC(=O)c1cnc2cc(-c3ccc(C)cc3)nn2c1C	71*	-2	/	/	/	/
CO[C@@H]1CN(C)C(=O)c2ccc(NC(C)=O)cc2OC[C@H](C)N(Cc2ccncc2)C[C@@H]1C	-4	/	/	/	/	/
CN(C)c1ccc(C(=O)N=c2sccn2C)cc1[N+](=O)[O-]	56*	1	-2	-4	3	-1
SMILES	esBAF inh	SMARCA2 activ	Rtt109 HAT inh	DYRK1A inh	dFosB act	CDK5 inh
CC(=O)Nc1ccc2c(c1)C(=O)N(C)[C@@H]1CC[C@H](CC(=O)NCc3ccccc3)O[C@@H]1CO2	0	/	/	/	/	/
O=[N+]([O-])c1ccc(O)c(C=Nc2ccc3c(c2)OCO3)c1	41*	6	6	0	-5	1
O=C(N/N=C/c1ccc2c(c1)OCO2)c1ccc2c(c1)OCO2	36	2	1	-2	9	0
O=C(Nc1nc(-c2ccc(Cl)s2)cs1)c1ccccc1	50*	-4	3	4	14	-2
Cc1cc(C)c(C(=O)CN2C(=O)NC3(CCCCC3)C2=O)cc1C	/	1	-2	0	0	3
O=C(Nc1ccc(Cl)cc1F)c1cccc2ccccc12	47*	3	5	-1	2	0
Cc1ccc(OCc2cc(C(=O)N3CCN(C4CCCC4)CC3)no2)cc1C	8	1	-2	-3	-14	0
CC(C)CC#Cc1cnc2c(c1)C(=O)N([C@H](C)CO)C[C@@H](C)[C@H](CN(C)Cc1ccccn1)O2	3	/	/	/	/	/
CC(C)Cc1ccc(/C=C/C(=O)NC2CC2)cc1	49*	5	-22	9	-11	/
C[C@H](CO)N1C[C@H](C)[C@H](CN(C)Cc2ccccn2)Oc2ncc(C#CC(C)(C)O)cc2C1=O	2	/	/	/	/	/
Cn1nccc1-c1ccc(C(=O)Nc2cccc(NS(C)(=O)=O)c2)c2occc12	46*	-3	/	/	/	/
O=c1[nH]c2cc([N+](=O)[O-])ccc2c2ccccc12	/	-1	-9	/	2	3
Fc1ccc(-c2cn3cc(C(F)(F)F)cc(Cl)c3n2)cc1	46*	6	-2	-7	-11	2
CCOc1cc(/C=N/NC(=O)c2nnn(-c3nonc3N)c2C)ccc1OCc1ccc(C)cc1	-4	-6	/	/	/	/
COc1ccc(S(=O)(=O)N(C)C[C@@H]2Oc3ccc(NC(=O)C4CC4)cc3CC(=O)N([C@H](C)CO)C[C@H]2C)cc1	-1	/	/	/	/	/
CCC(=O)N1C[C@@H](C)[C@@H](OC)CN(C)C(=O)c2ccc(NC(=O)c3ccc(F)cc3)cc2OC[C@@H]1C	1	/	/	/	/	/
O=C(COc1ccccc1Cl)Nc1ccc2c(c1)OCCO2	49*	6	6	12	3	0
Cc1ccc(Nc2c(-c3ccc(N4CCOCC4)cc3)nc3ncccn23)cc1	-2	-2	8	2	-6	0
CC(Oc1ccc(Cl)cc1Cl)c1nc(-c2ccccn2)no1 (stereo unspecified)	103*	2	4	-3	-3	-2
Cc1ccn2cc(-c3cccc(NC(=O)c4cccs4)c3)nc2c1	/	3	13	15	-1	1
C[C@@H]1CN([C@H](C)CO)S(=O)(=O)c2ccc(C#C[C@@H](C)O)cc2O[C@H]1CN(C)Cc1ccccc1	1	/	/	/	/	/
COc1ccc(C(=O)/C=C/c2ccc3c(c2)OCCO3)cc1	7	0	47	9	-5	1
COc1ccc(C(=O)Nc2ccc3c(c2)nc(CCNC(=O)c2ccco2)n3C)cc1	48*	5	-2	3	0	2
Cc1ccc(S(=O)(=O)N(C)C[C@H]2Oc3ccc(NC(=O)C4CCCCC4)cc3C(=O)N([C@@H](C)CO)C[C@@H]2C)cc1	-9	/	/	/	/	/
C[C@@H]1CN([C@@H](C)CO)C(=O)Cc2cc(NC(=O)Cc3cn(C)c4ccccc34)ccc2O[C@@H]1CN(C)S(=O)(=O)c1ccccc1	-1	/	/	/	/	/
Cc1nc(C(C)NC(=O)c2cc(COc3ccc(C)c(C)c3)on2)c(C)s1 (stereo unspecified)	73*	4	-3	-6	-13	1

Screening results from PubChem BioAssay.
